Compounds with a hit are over-represented: about 5% of the library has one in this group of screens.
HCMV inh = human cytomegalovirus inhibition; HFF cells, HCMV-luciferase reporter, 72 h; active compounds read low; activity change, negative = inhibition, % at 57.5 µM; 410,000 compounds, 4.5% hits; AID 1259415; in the data active = activity change below about -60%; inconclusive = no clear call, values can overlap the other calls; inactive = above about -39%
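HFF cells seeded 16 h at 37C, treated with compounds, infected with luciferase-reporter HCMV at MOI 1 PFU/cell; luciferase read at 72 h post infection, normalized to buffer-only and Salinomycin controls.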
LmPK inhibitor = blocks Leishmania mexicana pyruvate kinase activity; Q27686; 290,000 compounds, 0.37% hits; purified LmPK, Kinase-Glo ATP luminescence, 1 h; Potency, µM (series often up to 57.5 µM), for inactives: at the top dose activity change, negative = inhibition, usual class: inhibitors; also: potency is read from the fitted curve at half-maximal effect
Target sequence (Q27686 whole entry, looked up): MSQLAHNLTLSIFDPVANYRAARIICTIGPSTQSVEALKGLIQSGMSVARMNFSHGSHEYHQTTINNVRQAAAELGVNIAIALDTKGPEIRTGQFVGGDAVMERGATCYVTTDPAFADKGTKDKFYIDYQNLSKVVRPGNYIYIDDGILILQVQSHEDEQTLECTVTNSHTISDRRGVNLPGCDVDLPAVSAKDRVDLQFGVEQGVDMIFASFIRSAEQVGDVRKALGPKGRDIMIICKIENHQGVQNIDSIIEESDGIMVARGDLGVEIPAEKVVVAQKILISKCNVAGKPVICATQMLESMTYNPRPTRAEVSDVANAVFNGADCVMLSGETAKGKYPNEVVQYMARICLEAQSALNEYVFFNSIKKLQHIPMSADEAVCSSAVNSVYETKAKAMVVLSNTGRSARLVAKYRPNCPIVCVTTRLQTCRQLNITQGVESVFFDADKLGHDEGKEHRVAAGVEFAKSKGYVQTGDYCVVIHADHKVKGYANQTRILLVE
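Kinase-Glo luminescence read after 1 h RT reaction of 0.1 nM LmPK with 0.5 mM PEP and 0.1 mM ADP. Activity scaled between uninhibited and enzyme-free controls.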
Vaccinia mCherry = vaccinia inhibition (mCherry reporter). Vaccinia virus mCherry reporter infection, fluorescence. Potency, µM (doses to about 36.5 µM), without a hit: at the top dose activity change, negative = inhibition, actives largely listed as inhibitors. 310,000 compounds, 0.63% hits. AID 720579; calls by dose curve; tested in A549 cells; also: potency is read from the fitted curve at half-maximal effect; nearly all actives have a fitted effect of over 35% in size
TbPYK inhibitor = T. brucei pyruvate kinase inhibition | Q57TT1 | TbPYK enzyme, Kinase-Glo Plus ATP luminescence, 45 min | Potency, µM (doses to about 76.8 µM), inactives show at the top dose activity, negative = inhibition, most hits filed as inhibitors | 410,000 compounds, 0.12% hits | AID 624173; also: potency is read from the fitted curve at half-maximal effect; nearly all actives have a fitted effect of over 50% in size
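Assay buffer: 50 mM TEA pH 7.2, 100 mM KCl, 10 mM MgCl2, 0.05% BSA, 0.01% Tween-20. Pyruvate kinase from T. brucei plus substrate met compound, then ADP (130 uM final). Luminescence was read post 45 min RT.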
VACV Venus inh = inhibitors of vaccinia virus (Venus reporter) | Vaccinia virus Venus reporter expression, fluorescence | Potency, µM (doses to about 36.5 µM), without a hit: at the highest dose activity change, negative = inhibition, actives largely listed as inhibitors | 330,000 compounds, 0.46% hits | AID 720580; calls by dose curve; tested in A549 cells; also: potency is read from the fitted curve at half-maximal effect; nearly all actives have a fitted effect of over 30% in size
The depositor's hits bear a star. Unless noted, calls follow the shape of the dose curve; as a rule, active = well fitted curve in the direction sought with a large enough effect; inconclusive = small, poorly fitted or top-dose-only effect, or another doubt; inactive = no such curve, though single readings can be large; an effect the other way counts as inactive or inconclusive. % is scaled to controls: 0 for no effect and ±100 for the full control effect.

Screening Cc1ccc(C(=O)c2cc(C)sc2NC(=O)CN2CCN(C(=O)c3ccco3)CC2)cc1 returned HCMV inh 5.3, LmPK inhibitor -1.5%, Vaccinia mCherry 11.2µM*, TbPYK inhibitor 4.5% and VACV Venus inh inconclusive.
For C[C@H]1CN([C@@H](C)CO)S(=O)(=O)c2ccc(/C=C/c3ccccc3)cc2O[C@H]1CN(C)C(=O)NC1CCCCC1 the results were HCMV inh -62.6*, Vaccinia mCherry -9.8%, TbPYK inhibitor 2.8% and VACV Venus inh inconclusive.
Screening C=CCn1c(=O)c(C(=O)NCc2ccc(Cl)cc2)c(O)c2ccccc21 returned HCMV inh -65.9*, LmPK inhibitor 5.5% and TbPYK inhibitor -16.6%.
Screening O=C(/C=C/c1cn(-c2ccccc2)nc1-c1cccnc1)N1CCCCC1 returned HCMV inh -60.2*, LmPK inhibitor 5.1% and TbPYK inhibitor -2.0%.
`COc1ccc(NC(=O)N2CCN(c3cccc(C(F)(F)F)c3)CC2)cc1` gave HCMV inh -15.6, LmPK inhibitor -6.4% and TbPYK inhibitor 0.0%.
Screening O=C(/C=C\Nc1ccccn1)c1ccc(Cl)cc1 returned HCMV inh -33.2, LmPK inhibitor 12.6µM*, Vaccinia mCherry -14.1%, TbPYK inhibitor -14.9% and VACV Venus inh -13.1%.
`N#CCc1nn(-c2ccc(F)cc2)c(N)c1C#N` gave HCMV inh -60.8*, LmPK inhibitor 1.0% and TbPYK inhibitor -4.6%.
CCOC(=O)CNS(=O)(=O)c1cc(-c2nnc(Nc3ccc4c(c3)OCO4)c3ccccc23)ccc1C was read as HCMV inh -65.2*, LmPK inhibitor -0.5%, Vaccinia mCherry -7.0%, TbPYK inhibitor 1.1% and VACV Venus inh -24.6%.
Screening COc1ccc2c(c1OC)C(=O)OC2C/C(=N\NC(N)=O)c1ccccc1 (stereo not given) returned HCMV inh -70.0*, LmPK inhibitor -0.3%, Vaccinia mCherry inactive, TbPYK inhibitor -1.4% and VACV Venus inh -2.9%.
O=[N+]([O-])c1ccc(CSc2nc3ncc(Br)cc3[nH]2)cc1 was read as HCMV inh -62.4*, LmPK inhibitor 8.9% and TbPYK inhibitor -2.4%.
For O=C1c2ccccc2C(=O)N1CCSc1n[nH]c(=S)s1 the results were HCMV inh -10.4, LmPK inhibitor 16.6%, Vaccinia mCherry inconclusive, TbPYK inhibitor 28.2µM* and VACV Venus inh inconclusive.
`COCCCNC(=O)C[C@@H]1C[C@@]2(C(=O)OC)CCCCC=C2N(Cc2ccc(Cl)cc2Cl)C1=O` gave HCMV inh 5.4, Vaccinia mCherry 13.9%, TbPYK inhibitor 0.6% and VACV Venus inh -1.5%.
O=C(O)c1csc(-c2ccccc2)n1 was read as HCMV inh -20.4, LmPK inhibitor 0.7%, Vaccinia mCherry -14.6%, TbPYK inhibitor 5.4% and VACV Venus inh -10.9%.
O=C(CCn1c(=O)c2ccccc2n(CC(=O)Nc2cccc(F)c2)c1=O)NCCc1ccccc1 was read as HCMV inh 3.2, Vaccinia mCherry -6.2%, TbPYK inhibitor 2.7% and VACV Venus inh 7.5%.
For COc1cc(OC)cc(C(=O)Oc2c(CN3CCOCC3)cc(Cl)c3cccnc23)c1 the results were HCMV inh inconclusive, LmPK inhibitor 9.9%, Vaccinia mCherry inconclusive, TbPYK inhibitor -2.3% and VACV Venus inh inconclusive.
For CN=c1c([N+](=O)[O-])nn(-c2ccc3c(c2)OCCO3)n1O the results were HCMV inh inconclusive, LmPK inhibitor -7.5%, Vaccinia mCherry 12.6µM*, TbPYK inhibitor 0.3% and VACV Venus inh inconclusive.
For CC(C)c1ccccc1-n1c(SCC(=O)N2CCc3ccccc3C2)nc2ccccc2c1=O the results were HCMV inh -95.2*, LmPK inhibitor 1.0% and TbPYK inhibitor 0.1%.
Screening C=C1CC[C@H](O)C/C1=C/C=C1\CCC[C@]2(C)[C@@H]([C@H](C)CCCC(C)(C)O)CC[C@@H]12 returned TbPYK inhibitor 1.4%.
